The values that follow come from ChEMBL document CHEMBL3433997, “St. Jude Leishmania screening dataset” (2016).

Structures are written as SMILES.

Common to all, as to type: functional
For test [1], the target named is Solute carrier family 2, facilitated glucose transporter member 1 (Homo sapiens) (UniProt P11166). Briefly: ST_JUDE_LEISH: Cytotoxicity at 2uM final concentration against transgenic Leishmania Mexicana promastigotes LmGLUT1 that are glucose transport deficient and complemented with the human glucose transporter GLUT1. Activity is measured by DNA content using SYBR green in vitro.
Chain of Solute carrier family 2, facilitated glucose transporter member 1 (Homo sapiens) (P11166 whole entry): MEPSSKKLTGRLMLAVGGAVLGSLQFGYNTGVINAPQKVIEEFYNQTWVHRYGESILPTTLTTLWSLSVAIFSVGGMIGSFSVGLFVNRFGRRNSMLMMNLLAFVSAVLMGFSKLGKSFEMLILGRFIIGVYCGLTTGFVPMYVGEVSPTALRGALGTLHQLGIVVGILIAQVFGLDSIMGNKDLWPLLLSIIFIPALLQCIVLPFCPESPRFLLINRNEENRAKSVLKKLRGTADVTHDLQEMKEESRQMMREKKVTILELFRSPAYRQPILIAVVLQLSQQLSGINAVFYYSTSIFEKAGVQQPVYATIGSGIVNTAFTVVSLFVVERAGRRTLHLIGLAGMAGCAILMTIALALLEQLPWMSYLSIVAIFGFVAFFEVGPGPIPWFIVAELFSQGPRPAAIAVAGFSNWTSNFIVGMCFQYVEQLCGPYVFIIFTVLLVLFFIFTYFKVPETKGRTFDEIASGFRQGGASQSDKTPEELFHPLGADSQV

The target in test [2] is Hexose transporter 1 (Plasmodium falciparum) (UniProt O97467). Briefly: ST_JUDE_LEISH: Cytotoxicity at 2uM final concentration against transgenic Leishmania Mexicana promastigotes LmPfHT that are glucose transport deficient and complemented with the Plasmodium falciparum hexose transporter. Activity is measured by DNA content using SYBR green in vitro.
For test [3], the target named is Glucose transporter (Leishmania mexicana) (UniProt O61059). In words: ST_JUDE_LEISH: Cytotoxicity at 2uM final concentration against transgenic Leishmania Mexicana promastigotes LmGT2 that are glucose transport deficient and complemented with the L. Mexicana glucose transporter 2. Activity is measured by DNA content using SYBR green in vitro.

Regarding `CNC(=O)C1Cc2c([nH]c3cc(Br)ccc23)C2(CCN(CCc3ccccc3)CC2)N1` (stereo not given), the inhibition (commonly the change of the read-out against control, counted positive when it falls) in test [1] was 2.01%; in test [2] it was 0.63%; in test [3], 1.83%.
On the same counts, the results for `CN1CCN(c2ccc(Nc3c(C(N)=O)cnc4cc(-c5ccoc5)ccc34)cc2)CC1` are 15.1%, 24.6% and 3.57%.
On the same counts, the results for `Cc1cccc2nc(-c3ccc(-c4cccc(CNCCNC(=O)c5ccnn5C)c4)cc3)[nH]c12` are 0.53%, 1.5% and -3.68%.
In the same order, the values of `O=C(Nc1ccc(Cl)cc1)c1ccc(CN2CCCN(Cc3ccccc3)CC2)cc1` are 1.68%, 3.72% and 1.45%.
Regarding `COc1ccc(NC(=O)Nc2nc(-c3ccc(Cl)c(C)c3)cs2)cc1N1CCN(C)CC1`, the figures for the inhibition in test [1], in test [2] and in test [3] were 0.68%, 3.54% and 2.63%, respectively.
On the same counts, the results for `O=C(N[C@@H](Cc1ccccc1)C(=O)NC1CCCCCC1)c1ccc(O)c(-c2cccc(C(F)(F)F)c2)c1` are 5.83%, 4.69% and 0.57%.
On the same counts, the results for `Cc1noc(C)c1-c1cccc(CNCc2ccc(-c3cccc(-c4nc5cc(F)ccc5[nH]4)c3)cc2)c1` are 11.3%, 10.1% and 10.8%.
On the same counts, the results for `O=C(NC1CCN(c2ccnc3cc(Cl)ccc23)C1)c1ccc(F)cc1F` (stereo not given) are 1.51%, 5.62% and 2.89%.
For `CC(C)C[C@H](NC(=O)c1cc2ccccc2s1)C(=O)N[C@H]1CCN(Cc2ccc(I)c(OC3CCN(C)C3)c2)C1` (stereo not given in full), the inhibition is -1.02% in test [1], 1.35% in test [2] and -2.35% in test [3].
On the same counts, the results for `O=C(/C=C/c1ccc(Cl)c(Cl)c1)NCCCCCN1CCCN(C(=O)Nc2ccc(Cl)c(Cl)c2)CC1` are -0.96%, -0.4% and -0.85%.
In the same order, the values of `c1ccc(CN2CCC(NCc3ccccc3-c3ccc(CNCc4ccc5c(c4)OCO5)cc3)CC2)cc1` are 11.8%, 10.4% and 9.54%.
On the same counts, the results for `Cc1cc(-c2ccc(NC(=O)Nc3ccc4nccc(N5CCN(C)CC5)c4c3)cc2C)cc(C)n1` are 7.15%, 5.84% and 8.51%.
As to `CC(=O)Nc1cccc(C(=O)Nc2nc3ccc(-c4cc(=O)[nH]c(Nc5ccccc5Cl)n4)cc3[nH]2)c1`, the values for the inhibition in test [1], in test [2] and in test [3] were 4.21%, 2.23% and 5.36%, respectively.
In the same order, the values of `COc1ccc(CCCCN2C(=O)C(c3ccccc3)(c3ccccc3)N=C2N)cc1` are 3.36%, 4.05% and 0.32%.
As to `NCC1(c2nc(-c3ccc(Cl)c(O)c3)c(-c3ccncc3)[nH]2)CCCCC1`, the inhibition worked out at 3.72% in test [1], 2.75% in test [2] and 0.55% in test [3].
In the same order, the values of `CCC1CN2CCc3c([nH]c4ccccc34)[C@@H]2C[C@@H]1CC1NCCc2cc(OC)c(OC)cc21` (stereo not given in full) are -0.82%, -1.25% and -1.42%.
On the same counts, the results for `COc1cc(Cc2cnc(N)nc2N)ccc1Oc1ccc(N)cc1` are 1.44%, 0.48% and 0.97%.
For `COc1ccc2ncc(OC)c(CCN3CC[C@@H](NCc4ccc5c(n4)NC(=O)CS5)[C@H](O)C3)c2n1`, the inhibition is 1.21% in test [1], 1.17% in test [2] and -0.86% in test [3].
In the same order, the values of `O=C(NCCNc1ccnc(Nc2ccc(F)cc2)n1)c1cc2ccccc2s1` are 5.85%, 7.62% and 0.69%.
In the same order, the values of `COc1ccc2nccc([C@@H](O)CN3CCC(NC(=O)/C=C/c4ccnc5ccccc45)CC3)c2c1` are -1.7%, -1.62% and -2.64%.
Turning to `O=C(NCc1ccccc1)Nc1cccc(-c2cccc(-c3nc4cc(C(F)(F)F)ccc4[nH]3)c2)c1`, the results for the inhibition in test [1], in test [2] and in test [3] were 4.49%, 4.71% and 6.02%, respectively.
On the same counts, the results for `O=C(c1cc(C(=O)NC2CCCCC2)c(=O)n(C2CCCCC2)c1)c1cc(F)ccc1O` are 2.83%, 1.22% and 1.41%.
In the same order, the values of `COc1ccc(NC(=O)CCNc2cc(C)nc(NCc3ccccc3C)n2)cc1` are 5.23%, 5.4% and 3.93%.
As for `Cc1cc(Nc2cc(Cl)cc(Cl)c2)nc(N)n1`, the inhibition in test [1] is 9.89%; in test [2], 10.2%; in test [3] it was 6.94%.
On the same counts, the results for `COc1ccccc1Cc1nc2ccccc2nc1SCC(=O)Nc1cccc(C(F)(F)F)c1` are 3.27%, 3.21% and 1.7%.
On the same counts, the results for `O=C(Nc1ccc(Br)cc1)N(CCN1CCOCC1)CC(O)COc1ccc(Cl)c(F)c1` (stereo not given) are -0.94%, -1.53% and 1.5%.
In the same order, the values of `Cc1cc(NC2CCCC2)nc(Nc2ccc(F)cc2)n1` are 8.81%, 7.56% and 0.46%.
Take `FC(F)(F)c1ccc2[nH]ccc(=NN=Cc3cccc(Cl)c3)c2c1`: the inhibition in test [1] is 1.05%; in test [2] it was -0.16%; in test [3], -3.89%.
Regarding `CN(C)CCOC(=O)C1(O)CCC2CC1C2(C)C` (stereo not given), the inhibition in test [1] is 2.52%; in test [2], 2.06%; in test [3], 2.45%.
In the same order, the values of `COc1ccc(NC(=O)c2cc(-c3ccc(NC(C)=O)cc3)cnc2N)cc1` are 2.25%, 2.66% and 0.5%.
